Measured values published in PubChem BioAssay (NCATS).
Results filed as inconclusive are left out. A call without a number means that no potency is given here. Calls of active or inactive are those of the source. Calls come from the whole dose curve; as a rule, active = well fitted curve in the direction sought with a large enough effect; inconclusive = small, poorly fitted or top-dose-only effect, or another doubt; inactive = no such curve, though single readings can be large; an effect the other way counts as inactive or inconclusive.

Columns and labels:
[1] = Viability qHTS for spleen associated tyrosine kinase inhibitor (SYKi) drug resistant MV4-11 cells (AID 1963824); note: nearly all actives have a fitted effect of over 35% in size
Summary of the method: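 SYK inhibitor-resistant MV4-11 AML cells, 500 per well, added to predispensed compounds and incubated 72 hr at 37 C, 5% CO2. Viability measured by CellTiter-Glo luminescence after 10 min at room temperature.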

[2] = Cellular viability qHTS for adrenocortical cancer (ACC) cell line NCI-H295R (AID 1963990); note: nearly all actives have a fitted effect of over 60% in size
Summary of the method: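 Adrenocortical carcinoma cells, suspended at 300 000 cells/mL in serum-free DMEM plus ITS, rested overnight before pin transfer of compound. After two days' incubation, ATP-dependent luminescence was recorded and curve-fitted.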
Potency is the fitted concentration of half-maximal effect.

Compound	Potency [1]	Potency [2]
O=C(O)c1ccccc1Nc1cccc(C(F)(F)F)c1	inactive	inactive
O=C(OCCOCCO)c1ccccc1Nc1cccc(C(F)(F)F)c1	14.6 µM (active)	25.9 µM (active)
CS(=O)(=O)Nc1cc2occ(NC=O)c(=O)c2cc1Oc1ccccc1	inactive	inactive
O=C(Oc1cccc2cccnc12)c1ccccc1	inactive	23.1 µM (active)
